Hits are enriched below; roughly 27% of the tested compounds scored in any of these assays.
sEH inh – inhibitors of human soluble epoxide hydrolase; hit rate 0.34% among 91,000; recombinant human sEH enzymatic activity assay; inhibition, % at 2 µM; in the data active = inhibition above about 80%
CYP2C9 activ – increases human cytochrome P450 2C9 activity. P11712. recombinant CYP2C9, luciferin-H conversion, luminescence; active compounds read high; factor 1 = untreated enzyme, 0 = blocked. activation factor at 5 µM. hit rate 1.4% among 96,000;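 active = activation factor of 2 or more for CYP2C9 at a 5 µM dose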;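 also: 0 = sulfaphenazole-blocked wells and 1 = vehicle-only wells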
sEH act – activators of human soluble epoxide hydrolase; hit rate 0.04% among 91,000; P34913; purified human sEH enzymatic activity, activator screen; activation, % at 2 µM; in the data active = activation above about 37%
CYP2C9 inhib – inhibitors of human CYP2C9; CYP2C9 Supersomes, luciferin-H conversion, luminescence; hit rate 20% among 96,000; inhibition, % at 5 µM; AID 777; P11712;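 active = blocking of liver enzyme CYP2C9 beyond about 50% at 5 µM, limit read from the data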
CYP2C19 inh – blocks human cytochrome P450 2C19; P33261; CYP2C19 Supersomes, luciferin-H EGE luminescence, 30 min; inhibition, % at 5 µM; hit rate 21% among 96,000;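 active = CYP2C19 inhibition above a set limit at 5 µM in the primary screen, cut at about 50% in these data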;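 also: plate controls were negative control wells for no effect and 2.5 mM tranylcypromine positive control for full effect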
Target sequence (P33261 whole entry, looked up): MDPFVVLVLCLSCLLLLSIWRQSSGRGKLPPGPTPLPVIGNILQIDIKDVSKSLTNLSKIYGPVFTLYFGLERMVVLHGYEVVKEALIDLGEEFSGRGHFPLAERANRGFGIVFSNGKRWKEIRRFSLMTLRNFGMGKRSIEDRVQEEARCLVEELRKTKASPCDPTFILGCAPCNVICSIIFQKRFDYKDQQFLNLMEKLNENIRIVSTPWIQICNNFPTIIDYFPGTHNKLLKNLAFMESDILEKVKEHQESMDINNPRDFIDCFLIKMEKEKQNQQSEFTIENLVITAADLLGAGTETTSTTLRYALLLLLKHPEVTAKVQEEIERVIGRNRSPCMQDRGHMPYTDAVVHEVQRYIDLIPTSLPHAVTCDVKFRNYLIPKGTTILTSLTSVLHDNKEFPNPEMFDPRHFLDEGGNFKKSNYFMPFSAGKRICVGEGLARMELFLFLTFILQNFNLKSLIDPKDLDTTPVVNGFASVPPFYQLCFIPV
CYP2C19 act – cytochrome P450 2C19 (human) activation | recombinant CYP2C19, luciferin-H EGE luminescence; active compounds read high; 0 = fully inhibited enzyme, 1 = untreated enzyme | AID 1025 | activation factor at 5 µM | 96,000 tested, under 10 active | P33261;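 active = activation factor of at least 2 at 5 µM in the primary screen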;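 also: 0 = wells with 2.5 mM tranylcypromine and 1 = vehicle-only wells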
* marks the source's active call; other numbers are inactive results.

CN(C(=O)COc1ccccc1)c1nnc(-c2cccnc2)s1 was read as sEH inh -2.8, CYP2C9 activ 0.8, sEH act 1.8, CYP2C9 inhib 22.9, CYP2C19 inh 33.8 and CYP2C19 act 0.7.
Screening O=C1CC(Cc2ccccc2)C(=O)N1CCc1ccc2c(c1)OCO2 (stereo not given) returned sEH inh -15.9, CYP2C9 activ 0.8, sEH act 14.5, CYP2C9 inhib 23.2, CYP2C19 inh 85.8* and CYP2C19 act 0.1.
Cc1cccc(NC(=O)CC2NC3CCCCC3NC2=O)c1 (stereo not given) was read as CYP2C9 activ 1, CYP2C9 inhib -2.5, CYP2C19 inh 16.3 and CYP2C19 act 0.8.
Screening COc1ccccc1CO/N=C/NC(=O)c1c(OC)ccnc1Oc1ccc(F)cc1 returned sEH inh -0.8, CYP2C9 activ 0.2, sEH act 2.6, CYP2C9 inhib 77.3*, CYP2C19 inh 97.1* and CYP2C19 act 0.
Screening CCCc1c(O)nc(SCCN(CC)CC)n(C(=O)c2ccccc2)c1=O returned sEH inh 1.7, CYP2C9 activ 0.8, sEH act -2.2, CYP2C9 inhib 19.4, CYP2C19 inh 7.8 and CYP2C19 act 0.9.
Screening CCOC(=O)c1cc2sccc2n1CC(=O)c1ccc2c(c1)OCCO2 returned sEH inh 7.9, CYP2C9 activ 0, sEH act -7.3, CYP2C9 inhib 95.8*, CYP2C19 inh 92.9* and CYP2C19 act 0.1.
Screening CCc1cc(-c2n[nH]c(=S)n2-c2cccc(C)c2)cs1 returned sEH inh -9.6, CYP2C9 activ 0.7, sEH act 11.8, CYP2C9 inhib 31.1, CYP2C19 inh 63.3* and CYP2C19 act 0.4.
For N#Cc1c(NC(=O)c2ccccc2)sc2c1CCC2 the results were sEH inh -2.6, CYP2C9 activ 0.9, sEH act 4.1, CYP2C9 inhib 5.1, CYP2C19 inh 7.9 and CYP2C19 act 0.9.
`CCN(c1ccc(C)c(C)c1)S(=O)(=O)c1ccc2c(c1)CCN2C(=O)CCC(=O)O` gave sEH inh -18.6, CYP2C9 activ 0.5, sEH act 18.1, CYP2C9 inhib 51.5*, CYP2C19 inh -12.5 and CYP2C19 act 1.1.
CC(C)(C)NS(=O)(=O)c1ccc(Oc2ncc(C(F)(F)F)cc2Cl)cc1 was read as sEH inh 7.3, CYP2C9 activ 1.1, sEH act -5.1, CYP2C9 inhib -8.9, CYP2C19 inh 6.1 and CYP2C19 act 0.9.
Screening CCOC(=O)CC(=O)CSc1nc2c(sc(=S)n2-c2ccccc2)c(=O)[nH]1 returned sEH inh -22.6, CYP2C9 activ 0.3, sEH act 19.1, CYP2C9 inhib 65.8*, CYP2C19 inh 3.7 and CYP2C19 act 1.
For COc1cccc(CNC(=O)C2CCN(c3cnccn3)CC2)c1 the results were sEH inh 5.4 and sEH act -3.9.
Screening O=C(CCCN1C(=O)c2cccc3cccc(c23)C1=O)N1CCc2ccccc2C1 returned sEH inh 6.8, CYP2C9 activ 4*, sEH act -7.0, CYP2C9 inhib -295.5, CYP2C19 inh 52.5* and CYP2C19 act 0.5.
Screening CC1CC(C)CN(S(=O)(=O)c2ccc(C(=O)NCCCn3ccnc3)cc2)C1 (stereo not given) returned CYP2C9 activ 0.1, CYP2C9 inhib 89.5*, CYP2C19 inh 32.5 and CYP2C19 act 0.7.
CC(C)Cc1nc(N2CCN(C(=O)c3ccco3)CC2)c(C#N)c2c1CCC2 was read as sEH inh 8.8, CYP2C9 activ 0, sEH act -7.0, CYP2C9 inhib 97.5*, CYP2C19 inh 99.0* and CYP2C19 act 0.
`CCOC(=O)N1CCN(S(=O)(=O)c2ccc(C(=O)Nc3sc4c(c3C#N)CCC4)cc2)CC1` gave sEH inh 10.3, CYP2C9 activ 0.3, sEH act -11.4, CYP2C9 inhib 74.7*, CYP2C19 inh 41.6 and CYP2C19 act 0.6.
For CC(C)N(CCNC(=O)c1cn(C)c2ccc(S(=O)(=O)N(C)C)cc2c1=O)Cc1ccccc1 the results were CYP2C9 activ 0.5, CYP2C9 inhib 51.4*, CYP2C19 inh 10.6 and CYP2C19 act 0.9.
CCOc1ccc(N2C(=O)c3cccnc3C2Nc2ccc(Cl)cc2)cc1 (stereo not given) was read as sEH inh -1.2, CYP2C9 activ 0.7, sEH act 3.1, CYP2C9 inhib 27.3, CYP2C19 inh 45.9 and CYP2C19 act 0.5.
`C=CCn1c(Cc2cccs2)nnc1SCC(=O)Nc1ccc(OC)cc1` gave sEH inh 21.6, CYP2C9 activ 0.8, sEH act -23.9, CYP2C9 inhib 22.8, CYP2C19 inh 20.6 and CYP2C19 act 0.8.
`O=C(NCCN1CCN(c2ccccc2)CC1)C1CCN(S(=O)(=O)c2cccs2)CC1` gave sEH inh 4.5, CYP2C9 activ 0.9, sEH act -6.3, CYP2C9 inhib 14.7, CYP2C19 inh 11.5 and CYP2C19 act 0.9.

High-throughput results from PubChem.
